Measured values taken from the supplement of paper PMC10849652.
About 8,800 targets were measured; listed, in parts, are those with a hit and a random draw of the rest. About 0.5% of all pairs of compound and target were hits. A number with no mark means an inactive call.

Legend:
Assay in all cases: log2 fold change, soluble protein after heating vs DMSO (PISA); higher = thermal stabilisation; K562 lysate, 10 uM; active = over 0.2 and 3.5 SD of the protein, either way, in both replicates (recomputed)
erlotinib = compound: C#Cc1cccc(Nc2ncnc3cc(OCCOC)c(OCCOC)cc23)c1 [erlotinib]
Method in brief: (§1)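 Quantification was by TMTpro 16plex LC-MS/MS with equalised channel sums, applied to the supernatant after 21,000xg for 90 min. Samples were crude K562 extract at 1 mg/mL protein in PBS pH 7.4 with 1 mM MgCl2, treated with 10 μM compound for 30 min, heated for 3 min across 48°C-58°C, pooled and brought to 0.5% NP-40 at 4°C. Values are log-two fold changes in thermal stability relative to solvent controls, from duplicates.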

[1] = compound: C/C(=N\NC(=O)C1=CC(=CC=C1)S(=O)(=O)N2CCOCC2)/C3=C(C=CC(=C3)Cl)O
Method in brief: as §1

[2] = compound: C1=CC(=CC=C1C2=NC3=C(N2)C=C(C=C3)C(=O)N)OC4=CC=C(C=C4)Cl
Method in brief: as §1

[3] = compound: C1=CC2=C(C=CC(=C2)/C=C\3/C(=O)NC(=NCC4=CC=CS4)S3)N=C1
Method in brief: as §1

[4] = compound: C1=CC2=NC=CN=C2C=C1/C=C/3\C(=O)NC(=O)S3
Method in brief: as §1

[5] = compound: C1=CC=C(C=C1)C2=NC(=C(N2)C3=CC=NC=C3)C4=CC(=C(C=C4)Cl)O
Method in brief: as §1

[6] = compound: C1=CC=C2C(=C1)C3=NNC4=CC=CC(=C43)C2=O
Method in brief: as §1

[7] = compound: C1CCN(C1)C(=O)NC2=CC=CC(=C2)NC3=NC=C(C(=N3)NCCC4=CN=CN4)Br
Method in brief: as §1

[8] = compound: C1CN(CCC1(CC2=CC=C(C=C2)Cl)N)C3=NC=NC4=C3C=CN4
Method in brief: as §1

IRAK-1-4 Inhibitor I = compound: C1COCCN1CCN2C3=CC=CC=C3N=C2NC(=O)C4=CC(=CC=C4)[N+](=O)[O-] [IRAK-1-4 Inhibitor I]
Method in brief: as §1

ibrutinib = compound: C=CC(=O)N1CCC[C@@H](n2nc(-c3ccc(Oc4ccccc4)cc3)c3c(N)ncnc32)C1 [ibrutinib]
Method in brief: as §1

[9] = compound: CC(=O)c1cnc2ccc(-c3cc(Cl)c(O)c(Cl)c3)nc2c1N[C@H]1CC[C@H](CN(C)C)CC1
Method in brief: as §1

ralimetinib = compound: CC(C)(C)Cn1c(N)nc2ccc(-c3[nH]c(C(C)(C)C)nc3-c3ccc(F)cc3)nc21 [ralimetinib]
Method in brief: as §1

[10] = compound: CC(C)(O)CC(=O)NCCn1ccc2ncnc(Nc3ccc(Oc4cccc(C(F)(F)F)c4)c(Cl)c3)c21
Method in brief: as §1

[11] = compound: CC(C)C1=C2N=C(C=C(N2N=C1)NCC3=CC=CC=C3)NCCCCCCN
Method in brief: as §1

[12] = compound: CC1=C(C(CC(=O)N1)C2=CC=C(C=C2)C(F)(F)F)C(=O)NC3=C(C=C4C(=C3)C=NN4)F
Method in brief: as §1

[13] = compound: CC1=C(C2=C(C=C1)C(=O)C3=CC=CC=C3N2CCCN)C
Method in brief: as §1

[14] = compound: CC1=C(C=C(C=C1)NC(=O)C2=CC(=CC=C2)C(C)(C)C#N)NC3=CC4=C(C=C3)N=CN(C4=O)C
Method in brief: as §1

[15] = compound: CC1=C(C=C(C=C1)NC(=O)C2=CC(=CC=C2)N(C)C)NC(=O)C3=CC=C(C=C3)O
Method in brief: as §1

[16] = compound: CC1=CC=C(C=C1)SC2=C3C=C(SC3=CN=C2)C(=O)N
Method in brief: as §1

Chain of UniProt O75477 (O75477 whole entry, looked up): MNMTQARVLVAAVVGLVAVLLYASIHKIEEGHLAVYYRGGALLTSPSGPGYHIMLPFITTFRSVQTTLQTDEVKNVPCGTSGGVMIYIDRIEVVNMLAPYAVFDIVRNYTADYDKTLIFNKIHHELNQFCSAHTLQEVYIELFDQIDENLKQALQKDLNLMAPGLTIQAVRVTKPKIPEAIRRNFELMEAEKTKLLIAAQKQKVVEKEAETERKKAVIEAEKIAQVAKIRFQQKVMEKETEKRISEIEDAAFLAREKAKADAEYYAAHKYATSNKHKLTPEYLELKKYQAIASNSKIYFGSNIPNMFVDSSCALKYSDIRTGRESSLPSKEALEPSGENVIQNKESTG
Chain of UniProt Q9UJY4 (Q9UJY4 whole entry, looked up): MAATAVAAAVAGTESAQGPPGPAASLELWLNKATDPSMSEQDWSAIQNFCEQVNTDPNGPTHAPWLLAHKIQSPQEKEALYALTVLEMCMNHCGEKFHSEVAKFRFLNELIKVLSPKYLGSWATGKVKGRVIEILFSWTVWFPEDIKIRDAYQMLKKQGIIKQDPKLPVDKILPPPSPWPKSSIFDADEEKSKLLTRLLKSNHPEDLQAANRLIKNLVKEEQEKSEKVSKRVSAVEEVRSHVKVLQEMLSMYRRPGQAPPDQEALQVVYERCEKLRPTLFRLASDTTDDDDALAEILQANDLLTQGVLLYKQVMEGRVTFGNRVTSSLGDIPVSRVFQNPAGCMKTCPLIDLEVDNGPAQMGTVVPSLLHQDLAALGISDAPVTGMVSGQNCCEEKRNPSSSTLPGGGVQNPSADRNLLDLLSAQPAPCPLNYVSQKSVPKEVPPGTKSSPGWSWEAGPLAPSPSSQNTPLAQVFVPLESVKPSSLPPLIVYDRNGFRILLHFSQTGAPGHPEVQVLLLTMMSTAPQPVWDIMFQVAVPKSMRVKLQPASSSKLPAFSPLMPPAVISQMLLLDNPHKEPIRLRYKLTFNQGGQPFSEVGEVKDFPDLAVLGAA
Chain of UniProt P06241 (P06241 whole entry, looked up): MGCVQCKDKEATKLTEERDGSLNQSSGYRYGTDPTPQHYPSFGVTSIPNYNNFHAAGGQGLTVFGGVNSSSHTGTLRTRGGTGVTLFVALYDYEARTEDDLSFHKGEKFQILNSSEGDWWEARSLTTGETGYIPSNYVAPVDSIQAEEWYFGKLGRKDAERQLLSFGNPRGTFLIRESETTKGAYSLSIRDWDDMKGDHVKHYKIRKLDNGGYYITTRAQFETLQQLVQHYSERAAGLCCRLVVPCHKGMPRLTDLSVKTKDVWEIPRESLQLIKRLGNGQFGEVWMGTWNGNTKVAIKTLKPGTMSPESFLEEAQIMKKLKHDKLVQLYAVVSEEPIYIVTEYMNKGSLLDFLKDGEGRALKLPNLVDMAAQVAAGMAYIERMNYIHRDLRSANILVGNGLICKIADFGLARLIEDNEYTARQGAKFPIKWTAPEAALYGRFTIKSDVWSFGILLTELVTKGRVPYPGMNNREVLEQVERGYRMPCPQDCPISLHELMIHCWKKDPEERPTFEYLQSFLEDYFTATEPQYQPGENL
Chain of UniProt P35916 (P35916 whole entry, looked up): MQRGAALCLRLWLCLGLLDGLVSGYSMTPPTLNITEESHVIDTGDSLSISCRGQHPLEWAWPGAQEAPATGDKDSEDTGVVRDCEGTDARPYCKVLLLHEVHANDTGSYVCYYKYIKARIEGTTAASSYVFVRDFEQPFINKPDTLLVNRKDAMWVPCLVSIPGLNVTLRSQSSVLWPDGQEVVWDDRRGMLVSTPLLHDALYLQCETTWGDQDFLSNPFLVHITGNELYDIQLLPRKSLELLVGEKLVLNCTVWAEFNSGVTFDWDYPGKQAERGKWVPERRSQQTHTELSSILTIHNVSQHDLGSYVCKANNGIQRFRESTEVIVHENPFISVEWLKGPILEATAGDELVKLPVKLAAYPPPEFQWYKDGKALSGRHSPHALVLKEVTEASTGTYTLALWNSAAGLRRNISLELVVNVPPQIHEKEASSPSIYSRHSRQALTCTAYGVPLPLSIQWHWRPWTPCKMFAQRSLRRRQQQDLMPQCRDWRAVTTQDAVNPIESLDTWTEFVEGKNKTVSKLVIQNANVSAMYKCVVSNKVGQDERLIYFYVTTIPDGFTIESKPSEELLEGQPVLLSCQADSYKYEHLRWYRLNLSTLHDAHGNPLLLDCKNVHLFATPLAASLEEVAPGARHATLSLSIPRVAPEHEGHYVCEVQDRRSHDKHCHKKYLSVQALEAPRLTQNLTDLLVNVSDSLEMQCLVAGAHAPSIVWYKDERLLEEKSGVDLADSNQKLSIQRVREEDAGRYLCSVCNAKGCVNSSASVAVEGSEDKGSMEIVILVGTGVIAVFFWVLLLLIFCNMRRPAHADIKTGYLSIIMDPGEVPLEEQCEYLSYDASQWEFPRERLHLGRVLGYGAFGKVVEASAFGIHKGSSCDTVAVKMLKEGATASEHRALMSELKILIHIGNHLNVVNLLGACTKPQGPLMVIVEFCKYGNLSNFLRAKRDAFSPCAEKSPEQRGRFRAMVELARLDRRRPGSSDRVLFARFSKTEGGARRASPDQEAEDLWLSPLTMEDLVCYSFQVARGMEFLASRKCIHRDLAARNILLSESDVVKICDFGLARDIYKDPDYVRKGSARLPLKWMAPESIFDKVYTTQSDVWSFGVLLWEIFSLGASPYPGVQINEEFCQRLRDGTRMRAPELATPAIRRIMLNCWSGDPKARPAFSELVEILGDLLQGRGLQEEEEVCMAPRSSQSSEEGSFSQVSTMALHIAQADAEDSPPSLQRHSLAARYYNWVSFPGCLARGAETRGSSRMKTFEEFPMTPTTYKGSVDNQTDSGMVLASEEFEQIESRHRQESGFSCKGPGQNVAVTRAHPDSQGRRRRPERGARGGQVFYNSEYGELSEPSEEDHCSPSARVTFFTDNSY
Chain of UniProt Q06547 (Q06547 whole entry, looked up): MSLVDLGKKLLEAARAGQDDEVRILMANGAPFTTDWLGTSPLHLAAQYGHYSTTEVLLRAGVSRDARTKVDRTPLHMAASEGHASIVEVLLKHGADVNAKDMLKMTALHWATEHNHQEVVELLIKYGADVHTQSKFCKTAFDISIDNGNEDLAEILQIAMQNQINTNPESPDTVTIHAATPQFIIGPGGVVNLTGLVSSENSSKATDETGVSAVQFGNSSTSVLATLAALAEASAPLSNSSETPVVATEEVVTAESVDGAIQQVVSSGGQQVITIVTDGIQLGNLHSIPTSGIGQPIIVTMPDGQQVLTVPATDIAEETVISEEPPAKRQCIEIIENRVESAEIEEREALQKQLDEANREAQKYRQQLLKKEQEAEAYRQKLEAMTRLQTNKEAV
Chain of UniProt Q8N9F7 (Q8N9F7 whole entry, looked up): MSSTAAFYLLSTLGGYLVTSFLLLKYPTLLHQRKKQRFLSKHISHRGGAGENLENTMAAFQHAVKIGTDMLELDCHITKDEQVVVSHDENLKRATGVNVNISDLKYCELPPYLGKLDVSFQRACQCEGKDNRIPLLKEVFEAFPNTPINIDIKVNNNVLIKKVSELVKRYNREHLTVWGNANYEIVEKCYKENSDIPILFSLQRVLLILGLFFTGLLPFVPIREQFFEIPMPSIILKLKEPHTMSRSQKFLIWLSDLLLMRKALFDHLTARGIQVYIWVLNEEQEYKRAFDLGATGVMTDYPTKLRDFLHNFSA
Chain of UniProt P04406 (P04406 whole entry, looked up): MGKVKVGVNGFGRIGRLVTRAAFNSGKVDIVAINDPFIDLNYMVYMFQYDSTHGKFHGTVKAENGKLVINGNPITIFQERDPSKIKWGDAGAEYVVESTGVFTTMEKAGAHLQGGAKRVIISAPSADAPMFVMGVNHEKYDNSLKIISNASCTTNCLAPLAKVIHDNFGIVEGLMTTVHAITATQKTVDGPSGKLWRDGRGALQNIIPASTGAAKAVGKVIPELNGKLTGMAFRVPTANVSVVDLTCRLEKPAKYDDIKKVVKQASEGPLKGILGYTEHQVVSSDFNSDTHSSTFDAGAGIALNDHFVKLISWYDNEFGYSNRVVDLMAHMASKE
Chain of UniProt Q13409 (Q13409 whole entry, looked up): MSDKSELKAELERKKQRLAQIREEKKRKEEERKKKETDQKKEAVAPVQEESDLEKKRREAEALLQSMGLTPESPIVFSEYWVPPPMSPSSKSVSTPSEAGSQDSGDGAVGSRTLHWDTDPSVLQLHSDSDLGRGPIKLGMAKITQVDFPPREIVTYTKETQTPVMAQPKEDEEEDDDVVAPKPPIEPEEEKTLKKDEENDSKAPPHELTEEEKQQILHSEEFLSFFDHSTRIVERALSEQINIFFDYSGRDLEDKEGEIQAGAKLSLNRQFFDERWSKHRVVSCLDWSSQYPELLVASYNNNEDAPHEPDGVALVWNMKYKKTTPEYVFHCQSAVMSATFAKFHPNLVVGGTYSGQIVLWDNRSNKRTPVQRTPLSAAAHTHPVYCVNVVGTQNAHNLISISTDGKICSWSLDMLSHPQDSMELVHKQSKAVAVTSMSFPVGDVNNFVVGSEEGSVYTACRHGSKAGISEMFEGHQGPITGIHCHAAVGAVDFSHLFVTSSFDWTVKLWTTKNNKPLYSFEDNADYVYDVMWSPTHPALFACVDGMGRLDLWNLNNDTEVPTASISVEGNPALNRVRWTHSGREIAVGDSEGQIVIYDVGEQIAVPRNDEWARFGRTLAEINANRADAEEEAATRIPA
Chain of UniProt Q9UET6 (Q9UET6 whole entry, looked up): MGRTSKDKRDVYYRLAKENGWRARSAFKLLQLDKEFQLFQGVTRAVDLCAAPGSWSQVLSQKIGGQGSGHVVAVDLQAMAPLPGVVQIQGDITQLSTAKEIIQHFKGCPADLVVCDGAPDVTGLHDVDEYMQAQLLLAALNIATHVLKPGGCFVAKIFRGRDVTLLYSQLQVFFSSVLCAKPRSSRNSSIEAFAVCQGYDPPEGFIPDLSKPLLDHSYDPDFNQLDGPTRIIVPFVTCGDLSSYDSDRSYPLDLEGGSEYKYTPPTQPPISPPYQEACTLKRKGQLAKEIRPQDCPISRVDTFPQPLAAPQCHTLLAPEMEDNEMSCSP

Target	log2 fold change (erlotinib)	log2 fold change [1]	log2 fold change [2]	log2 fold change [3]	log2 fold change [4]	log2 fold change [5]	log2 fold change [6]	log2 fold change [7]	log2 fold change [8]	log2 fold change (IRAK-1-4 Inhibitor I)	log2 fold change (ibrutinib)	log2 fold change [9]	log2 fold change (ralimetinib)	log2 fold change [10]	log2 fold change [11]	log2 fold change [12]	log2 fold change [13]	log2 fold change [14]	log2 fold change [15]	log2 fold change [16]
EIF2B4 (UniProt Q9UI10)	0.066	-0.063	-0.027	-0.178	-0.02	-0.121	0.105	-0.009	0.07	0.118	-0.01	0.05	-0.033	-0.062	0.013	0.009	-0.109	-0.044	0.005	-0.038
GABPB1 isoform 3 (UniProt Q06547)	-0.03	-0.042	-0.051	0.016	0.045	-0.048	-0.035	-0.032	0.084	0.078	0.085	-0.027	0.043	-0.068	0.121	–	0.099	-0.051	-0.042	0.03
GGA2 (UniProt Q9UJY4)	-0.014	0.042	0.064	0.016	0.019	0.014	-0.054	0.074	0.034	0.01	-0.007	0	0.026	-0.01	-0.062	0.099	0.01	-0.024	0.031	-0.021
DYNC1I2 isoform 2 (UniProt Q13409)	-0.012	-0.032	0.108	-0.088	-0.127	-0.002	0.055	0.005	-0.006	0.01	-0.101	-0.032	-0.04	-0.032	-0.017	–	0.083	-0.019	-0.047	0.012
GAPDH (UniProt P04406)	-0.007	-0.032	0.031	0.006	-0.006	-0.005	0.028	0.027	-0.034	0.003	0.037	0.021	-0.006	0.02	0.008	-0.01	-0.008	-0.037	-0.014	0.009
FLT4 (UniProt P35916)	0.047	0.036	0.038	0.039	0.075	0.046	0.044	-0.097	0.087	-0.029	0.062	0.064	0.012	-0.005	-0.057	–	0.038	–	-0.019	0.005
FUBP3 (UniProt Q96I24)	-0.023	0.003	0.04	0.007	-0.009	-0.141	-0.033	-0.038	0.003	0.023	0.024	0.002	0.021	-0.051	0.014	-0.018	0.072	-0.149	-0.003	-0.018
FYN (UniProt P06241)	-0.028	0.02	0.025	0.028	-0.062	0.058	0.092	0.132	-0.018	-0.145	0.79 (active)	0.046	0.09	-0.13	0.003	–	-0.042	-0.069	0.052	0.021
DVL2 (UniProt O14641)	0.012	-0.028	0.011	-0.015	0.03	-0.055	-0.029	0.001	0.067	-0.073	-0.032	0.085	0.022	0.032	-0.019	0.028	-0.056	-0.072	0.045	0.11
FTSJ1 (UniProt Q9UET6)	-0.008	0	0.039	0.005	-0.025	0.07	0.034	-0.007	0.016	0.019	0.004	-0.006	-0.03	0.094	-0.054	0.011	0.069	-0.024	0.062	0.03
ERLIN1 (UniProt O75477)	-0.031	0.123	-0.17	0.072	-0.038	0.015	-0.02	-0.015	-0.046	-0.071	0.005	0.034	-0.011	0.038	-0.007	0.044	0.005	-0.052	-0.008	0.012
EXOC4 (UniProt Q96A65)	0.031	0.034	-0.065	0.031	0.012	-0.015	-0.026	-0.011	0.011	-0.009	-0.004	-0.011	0.014	-0.031	-0.003	-0.013	0.022	-0.031	0.02	0.002
FAM114A2 (UniProt Q9NRY5)	-0.039	-0.068	0.141	-0.028	-0.1	-0.052	0.02	-0.045	-0.104	-0.002	-0.016	-0.061	-0.036	-0.11	0.057	0.171	0.06	-0.069	0.005	0.012
GDPD1 (UniProt Q8N9F7)	-0.037	0.248	-0.112	0.001	-0.041	0.011	-0.024	0.032	0.086	0.038	0.039	-0.058	0.06	-0.137	0.047	-0.032	-0.001	0.055	0.024	-0.063
FREM2 (UniProt Q5SZK8)	0.015	-0.095	-0.109	-0.065	0.047	0.008	-0.051	-0.02	-0.021	0.009	-0.062	0.024	-0.014	-0.042	-0.024	-0.06	-0.01	0.079	0.035	-0.073
GFPT1 (UniProt Q06210)	0.031	-0.008	0.003	0.013	-0.008	0.001	-0.014	-0.021	0.008	0.006	0.014	-0.014	0.002	-0.024	0.022	-0.015	0.012	0.009	0.014	0.01
